This is part of a sample that, as a whole, favours compounds with a hit. Of some 79,000 tested, about 15% had one in any assay. A number with no mark means an inactive call. The source made the active and inactive calls. Rule as the data show it: active = growth inhibition above about 70%; inactive = the rest.

Assay [1] in a line: NCI Yeast Anticancer Drug Screen. Data for the rad50 strain (AID 155).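 Also: 0% = growth of vehicle-only cultures of the same strain.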 As to conditions: S. cerevisiae rad50 strain growth inhibition, stronger effect = higher value. In outline:
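Readout: growth inhibition relative to vehicle-treated cultures. Compound exposure was carried out in a genetically defined yeast strain deficient in DNA damage repair.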

Assay [2] is described as follows: NCI Yeast Anticancer Drug Screen. Data for the mec2-1 strain (AID 157). Conditions: S. cerevisiae mec2-1 strain, stronger effect = higher value. In outline:
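Mutant yeast (mec2-1) grown with compound; growth inhibition relative to vehicle control reported.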

A short description of assay [3]: NCI Yeast Anticancer Drug Screen. Data for the sgs1 mgt1 strain (AID 161).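 Also: 0% = growth of cultures given vehicle only.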 As to conditions: S. cerevisiae sgs1 mgt1 strain, stronger effect = higher value. In outline:
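Yeast cells carrying a defined DNA-repair defect were exposed to test compounds. Growth inhibition was measured relative to vehicle-treated controls.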

Assay [4] in a line: NCI Yeast Anticancer Drug Screen. Data for the cln2 rad14 strain (AID 165).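 Also: 0% = growth equal to vehicle treated cultures.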 Conditions: S. cerevisiae cln2 rad14 strain, stronger effect = higher value. In outline:
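Readout is yeast growth inhibition versus vehicle-treated controls, using a strain with cln2 and rad14 alterations exposed to compound.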

A short description of assay [5]: NCI Yeast Anticancer Drug Screen. Data for the bub3 strain (AID 167). Conditions: S. cerevisiae bub3 mutant strain, stronger effect = higher value. In outline: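 Readout: yeast growth inhibition, expressed relative to vehicle-only wells. The test organism is a mutant strain from a panel with lesions in DNA repair or checkpoint genes.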
A short description of assay [6]: NCI Yeast Anticancer Drug Screen. Data for the mlh1 rad18 strain (AID 175). As to conditions: S. cerevisiae mlh1 rad18 strain growth inhibition, stronger effect = higher value. In outline:
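Genetically defined yeast (DNA repair-deficient) exposed to compounds; growth inhibition determined relative to vehicle.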

Where [7] appears, read: at 5.0 µM (retest, dose inferred, filed as 0.5).
[8] abbreviates: at 50.0 µM (retest, dose inferred, filed as 5.0).

For the compound `Cn1c(=O)nc2n(-c3ccc(Cl)cc3)c3cc(Cl)ccc3nc-2c1=O`, the growth inhibition is 7% in assay [1] (setting [7]); 20% in assay [1] (setting [8]); 20.6% in assay [1] (at 50.0 µM); 4% in assay [2] (setting [7]); 9% in assay [2] (setting [8]); 24.1% in assay [2] (at 50.0 µM). Also, the growth inhibition in assay [3] (setting [7]) was 9%; in assay [3] (setting [8]), 15%; in assay [3] (at 50.0 µM), 7.8%; in assay [4] (setting [7]), 15%; in assay [4] (setting [8]) it was 20%; in assay [4] (at 50.0 µM) it was 16.9%. In addition, the growth inhibition in assay [5] (setting [7]) is 17%; in assay [5] (setting [8]), 18%; in assay [5] (at 50.0 µM), -6.9%; in assay [6] (setting [7]), 7%; in assay [6] (setting [8]), 20%; in assay [6] (at 50.0 µM) it was 77% (active).
For `CC(=O)N(c1ccccc1)C(C)C`, the growth inhibition in assay [1] (setting [7]) is 6%; in assay [1] (setting [8]) it was 14%; in assay [1] (at 50.0 µM), -5.75%; in assay [2] (setting [7]) it was 6%; in assay [2] (setting [8]) it was 0%; in assay [2] (at 50.0 µM) it was -10.2%. The growth inhibition is 1% in assay [3] (setting [7]); 1% in assay [3] (setting [8]); -9.75% in assay [3] (at 50.0 µM); -1% in assay [4] (setting [7]); -5% in assay [4] (setting [8]); 44.4% in assay [4] (at 50.0 µM). In addition, the growth inhibition is 10% in assay [5] (setting [7]); 79% (active) in assay [5] (setting [8]); -1.65% in assay [5] (at 50.0 µM); 14% in assay [6] (setting [7]); 10% in assay [6] (setting [8]); 9.8% in assay [6] (at 50.0 µM).
On to `O=S1(=O)c2ccccc2C(Br)C1Br` (stereo not given), for which the growth inhibition was 31% in assay [1] (setting [7]); 98% (active) in assay [1] (setting [8]); 99.2% (active) in assay [1] (at 50.0 µM); 30% in assay [2] (setting [7]); 99% (active) in assay [2] (setting [8]); 99.5% (active) in assay [2] (at 50.0 µM). For the same compound, the growth inhibition in assay [3] (setting [7]) was 27%; in assay [3] (setting [8]), 99% (active); in assay [3] (at 50.0 µM), 58.4%; in assay [4] (setting [7]), 22%; in assay [4] (setting [8]), 99% (active); in assay [4] (at 50.0 µM), 99% (active). In addition, the growth inhibition is 25% in assay [5] (setting [7]); 98% (active) in assay [5] (setting [8]); 99.6% (active) in assay [5] (at 50.0 µM); 56% in assay [6] (setting [7]); 99% (active) in assay [6] (setting [8]); 99.3% (active) in assay [6] (at 50.0 µM).
For the compound `C=C(CS(=O)(=O)c1ccccc1)[P+](c1ccccc1)(c1ccccc1)c1ccccc1`, the growth inhibition in assay [1] (setting [7]) is 0%; in assay [1] (setting [8]), 95% (active); in assay [1] (at 50.0 µM), 29.2%; in assay [2] (setting [7]), -6%; in assay [2] (setting [8]) it was 92% (active); in assay [2] (at 50.0 µM) it was 37.5%. For the same compound, the growth inhibition is -6% in assay [3] (setting [7]); 95% (active) in assay [3] (setting [8]); 34.4% in assay [3] (at 50.0 µM); -1% in assay [4] (setting [7]); 81% (active) in assay [4] (setting [8]); 28.5% in assay [4] (at 50.0 µM). The growth inhibition was -3% in assay [5] (setting [7]); 88% (active) in assay [5] (setting [8]); 2.15% in assay [5] (at 50.0 µM); -2% in assay [6] (setting [7]); 92% (active) in assay [6] (setting [8]); 67.5% in assay [6] (at 50.0 µM).
Regarding `COc1ccc2c(C#N)cc3c(c[n+](C)c4ccccc34)c2c1`, the growth inhibition was 25% in assay [1] (setting [7]); 78% (active) in assay [1] (setting [8]); 92% (active) in assay [1] (at 50.0 µM); 13% in assay [2] (setting [7]); 58% in assay [2] (setting [8]); 86.4% (active) in assay [2] (at 50.0 µM). Moreover, the growth inhibition in assay [3] (setting [7]) was 19%; in assay [3] (setting [8]) it was 71% (active); in assay [3] (at 50.0 µM) it was 87.8% (active); in assay [4] (setting [7]), 15%; in assay [4] (setting [8]), 48%; in assay [4] (at 50.0 µM) it was 80.7% (active). Besides, the growth inhibition in assay [5] (setting [7]) is -2%; in assay [5] (setting [8]) it was 65%; in assay [5] (at 50.0 µM), 78% (active); in assay [6] (setting [7]) it was 21%; in assay [6] (setting [8]) it was 83% (active); in assay [6] (at 50.0 µM), 92% (active).
Take `CN(C)N=Nc1ccc2[nH]c(=O)[nH]c2c1`: the growth inhibition in assay [1] (setting [7]) is 16%; in assay [1] (setting [8]), 18%; in assay [1] (at 50.0 µM), 53%; in assay [2] (setting [7]), 5%; in assay [2] (setting [8]), 9%; in assay [2] (at 50.0 µM), 38.8%. The growth inhibition was 16% in assay [3] (setting [7]); -18% in assay [3] (setting [8]); 12.6% in assay [3] (at 50.0 µM); 13% in assay [4] (setting [7]); -54% in assay [4] (setting [8]); 29.1% in assay [4] (at 50.0 µM). Moreover, the growth inhibition in assay [5] (setting [7]) was 14%; in assay [5] (setting [8]), -11%; in assay [5] (at 50.0 µM), 74% (active); in assay [6] (setting [7]), 19%; in assay [6] (setting [8]) it was 19%; in assay [6] (at 50.0 µM), 72.5% (active).
As for `CC1(C)OC2OC(/C=C/[N+](=O)[O-])C3OC(C)(C)OC3C2O1` (stereo not given), the growth inhibition in assay [1] (setting [7]) was 20%; in assay [1] (setting [8]) it was 98% (active); in assay [1] (at 50.0 µM), 8.25%; in assay [2] (setting [7]), 3%; in assay [2] (setting [8]), 98% (active); in assay [2] (at 50.0 µM), 10.9%. The growth inhibition in assay [3] (setting [7]) is -17%; in assay [3] (setting [8]), 97% (active); in assay [3] (at 50.0 µM), 13.2%; in assay [4] (setting [7]), 17%; in assay [4] (setting [8]), 99% (active); in assay [4] (at 50.0 µM) it was 5.45%. Further, the growth inhibition in assay [5] (setting [7]) is -9%; in assay [5] (setting [8]), 97% (active); in assay [5] (at 50.0 µM), 4.75%; in assay [6] (setting [7]), 17%; in assay [6] (setting [8]) it was 97% (active); in assay [6] (at 50.0 µM), 27.4%.
On to `CCN(CC)CCOc1c(Cl)c(Cl)c(Cl)c(Cl)c1Cl`, for which the growth inhibition was 23% in assay [1] (setting [7]); 62% in assay [1] (setting [8]); 71.7% (active) in assay [1] (at 50.0 µM); 15% in assay [2] (setting [7]); 77% (active) in assay [2] (setting [8]); 57.5% in assay [2] (at 50.0 µM). Also, the growth inhibition in assay [3] (setting [7]) was 20%; in assay [3] (setting [8]), 88% (active); in assay [3] (at 50.0 µM) it was 86.8% (active); in assay [4] (setting [7]) it was -1%; in assay [4] (setting [8]), 80% (active); in assay [4] (at 50.0 µM), 48.5%. The growth inhibition in assay [5] (setting [7]) is 1%; in assay [5] (setting [8]), 56%; in assay [5] (at 50.0 µM), 64.2%; in assay [6] (setting [7]) it was 7%; in assay [6] (setting [8]), 80% (active); in assay [6] (at 50.0 µM), 71.8% (active).
With `CC(=O)OC1C(OC(C)=O)C2C(C)CC3OC(=O)C(C)C3CC2(C)C1OC(C)=O` (stereo not given), the growth inhibition was -7% in assay [1] (setting [7]); 71% (active) in assay [1] (setting [8]); 78.2% (active) in assay [1] (at 50.0 µM); 2% in assay [2] (setting [7]); 82% (active) in assay [2] (setting [8]); 77.2% (active) in assay [2] (at 50.0 µM). The growth inhibition is -6% in assay [3] (setting [7]); 69% in assay [3] (setting [8]); 73.6% (active) in assay [3] (at 50.0 µM); 34% in assay [4] (setting [7]); 46% in assay [4] (setting [8]); 32.4% in assay [4] (at 50.0 µM). Moreover, the growth inhibition was 9% in assay [5] (setting [7]); 80% (active) in assay [5] (setting [8]); 67% in assay [5] (at 50.0 µM); -18% in assay [6] (setting [7]); 81% (active) in assay [6] (setting [8]); 72.7% (active) in assay [6] (at 50.0 µM).
In the case of `CC1=CC(=O)CC(c2ccccc2)C1` (stereo not given), the growth inhibition in assay [1] (setting [7]) was 43%; in assay [1] (setting [8]) it was 98% (active); in assay [1] (at 50.0 µM), 97.6% (active); in assay [2] (setting [7]), 30%; in assay [2] (setting [8]) it was 99% (active); in assay [2] (at 50.0 µM), 98.3% (active). The growth inhibition in assay [3] (setting [7]) was 22%; in assay [3] (setting [8]) it was 99% (active); in assay [3] (at 50.0 µM), 98.7% (active); in assay [4] (setting [7]), 11%; in assay [4] (setting [8]), 97% (active); in assay [4] (at 50.0 µM) it was 92.5% (active). Also, the growth inhibition was 31% in assay [5] (setting [7]); 99% (active) in assay [5] (setting [8]); 98.7% (active) in assay [5] (at 50.0 µM); 55% in assay [6] (setting [7]); 99% (active) in assay [6] (setting [8]); 98.3% (active) in assay [6] (at 50.0 µM).

For the origin of these results see PubChem BioAssay (NCI).
